Measured values published in PubChem BioAssay (NCATS).
Inconclusive results are not listed. Where a call stands in place of a potency, no number is given. Values without a mark were called inactive. Calls of active or inactive are those of the source. Calls come from the whole dose curve; as a rule, active = well fitted cell-killing curve with a large enough effect; inconclusive = small, poorly fitted or top-dose-only effect, or effect the other way; inactive = flat fitted curve, though single readings scatter.

Columns and labels:
Assay in all cases: Primary qHTS to identify gynecologic anti-cancer compounds using libraries of approved drugs and bioactive compounds (AID 1345084); note: nearly all actives have a fitted effect of over 55% in size
C33A = conditions: Gynecologic cancer cell panel viability, ATPlite luminescence, 48 h; series mostly up to 57.5 µM
Procedure, shortened: (§1)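 ATP-based viability (ATPlite), 1,000 cells/well, 16 h pre-incubation, 48 h compound at 37 C, 5% CO2, 15 min RT before read.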

CAOV3 = conditions: Gynecologic cancer cell panel viability, ATPlite luminescence, 48 h; series mostly up to 57.5 µM
Procedure, shortened: as §1

CASKI = conditions: Gynecologic cancer cell panel viability, ATPlite luminescence, 48 h; series mostly up to 57.5 µM
Procedure, shortened: as §1

Es-2 = conditions: Gynecologic cancer cell panel viability, ATPlite luminescence, 48 h; series mostly up to 57.5 µM
Procedure, shortened: as §1

HeLa = conditions: Gynecologic cancer cell panel viability, ATPlite luminescence, 48 h; series mostly up to 57.5 µM
Procedure, shortened: as §1

Hek293T = conditions: Gynecologic cancer cell panel viability, ATPlite luminescence, 48 h, control line for the selectivity index; series mostly up to 57.5 µM
Procedure, shortened: as §1

JEG-3 = conditions: Gynecologic cancer cell panel viability, ATPlite luminescence, 48 h; series mostly up to 57.5 µM
Procedure, shortened: as §1

OV90 = conditions: Gynecologic cancer cell panel viability, ATPlite luminescence, 48 h; series mostly up to 57.5 µM
Procedure, shortened: as §1

SKOV3 = conditions: Gynecologic cancer cell panel viability, ATPlite luminescence, 48 h; series mostly up to 57.5 µM
Procedure, shortened: as §1

Tov-21-G = conditions: Gynecologic cancer cell panel viability, ATPlite luminescence, 48 h; series mostly up to 57.5 µM
Procedure, shortened: as §1

Tov112D = conditions: Gynecologic cancer cell panel viability, ATPlite luminescence, 48 h; series mostly up to 57.5 µM
Procedure, shortened: as §1

PA-1 = conditions: Gynecologic cancer cell panel viability, ATPlite luminescence, 48 h; series mostly up to 57.5 µM
Procedure, shortened: as §1
Potency is the fitted concentration of half-maximal effect.

For `C=C(C(=O)O)C1CC2=C(C)CCCC2(C)C[C@@H]1O` (stereo partly specified), the Potency (C33A) was “inactive”, the Potency (CAOV3) was “inactive” and the Potency (CASKI) was “inactive”. For the same compound, the Potency (Es-2) was “inactive”, the Potency (HeLa) was “inactive” and the Potency (Hek293T) was “inactive”. For the same compound, the Potency (JEG-3) was “inactive”, the Potency (OV90) was “inactive” and the Potency (SKOV3) was “inactive”. The Potency (Tov-21-G) was “inactive” and the Potency (Tov112D) was “inactive”.
For `C1CCC[C@H]2CCCN3CC[C@@H](CCCCCC[C@@H]4CCCN5CC[C@@H](CC1)O[C@@H]45)O[C@@H]23`, the activity change, negative = cytotoxicity (C33A) was 6.95% [at 0.155 µM], the activity change, negative = cytotoxicity (CAOV3) was 1.15% [at 0.155 µM] and the activity change, negative = cytotoxicity (CASKI) was -13.7% [at 0.155 µM]. The activity change, negative = cytotoxicity (Es-2) was 2.67% [at 0.155 µM], the activity change, negative = cytotoxicity (HeLa) was 18.4% [at 0.155 µM] and the activity change, negative = cytotoxicity (Hek293T) was 4.56% [at 0.155 µM]. It also gave an activity change, negative = cytotoxicity (JEG-3) of -9.47% [at 0.155 µM], an activity change, negative = cytotoxicity (OV90) of -15.5% [at 0.155 µM] and an activity change, negative = cytotoxicity (SKOV3) of 0.0209% [at 0.155 µM]. For the same compound, the activity change, negative = cytotoxicity (Tov-21-G) was 5.89% [at 0.155 µM] and the activity change, negative = cytotoxicity (Tov112D) was 2.94% [at 0.155 µM].
With `O=C1NC2CCc3nc4ccccc4c(=O)n3C2=Nc2ccccc21` (stereo unspecified) the Potency (C33A) was “inactive”, the Potency (CAOV3) was “inactive” and the Potency (CASKI) was “inactive”. The Potency (Es-2) was “inactive”, the Potency (HeLa) was “inactive” and the Potency (Hek293T) was “inactive”. The Potency (JEG-3) was “inactive”, the Potency (OV90) was “inactive” and the Potency (SKOV3) was “inactive”. The Potency (Tov-21-G) was “inactive” and the Potency (Tov112D) was “inactive”.
Work on `C[C@@H]1O[C@@H](O[C@H]2[C@H](O)[C@@H](O)[C@H](O[C@H]3[C@H](O[C@H]4CC[C@@]5(C)C(=CC[C@@H]6C5CC[C@]5(C)[C@@H]7[C@H](C[C@@H]65)O[C@]5(CC[C@@](C)(CO[C@@H]6O[C@H](CO)[C@@H](O)[C@H](O)[C@H]6O)O5)[C@H]7C)C4)O[C@H](CO)[C@@H](O)[C@@H]3O)O[C@@H]2CO)[C@H](O)[C@H](O)[C@H]1O` (stereo partly specified) yielded an activity change, negative = cytotoxicity (C33A) of 1.06% [at 11.6 µM], an activity change, negative = cytotoxicity (CAOV3) of -9.22% [at 11.6 µM] and an activity change, negative = cytotoxicity (CASKI) of 21.1% [at 11.6 µM]. It also gave an activity change, negative = cytotoxicity (Es-2) of 3.9% [at 11.6 µM], an activity change, negative = cytotoxicity (HeLa) of 6.34% [at 11.6 µM] and an activity change, negative = cytotoxicity (Hek293T) of -9.56% [at 11.6 µM]. For the same compound, the activity change, negative = cytotoxicity (JEG-3) was 4.71% [at 11.6 µM], the activity change, negative = cytotoxicity (OV90) was 5.27% [at 11.6 µM] and the Potency (PA-1) was 1.78 µM (active). For the same compound, the activity change, negative = cytotoxicity (Tov112D) was 13% [at 11.6 µM].
With `O=C(Nc1ccccc1)N1CCN(Cc2ccc3ccccc3n2)CC1` the Potency (C33A) was “inactive”, the Potency (CAOV3) was “inactive” and the Potency (CASKI) was “inactive”. The Potency (Es-2) was “inactive”, the Potency (HeLa) was “inactive” and the Potency (Hek293T) was “inactive”. For the same compound, the Potency (JEG-3) was “inactive”, the Potency (OV90) was “inactive” and the Potency (PA-1) was “inactive”. For the same compound, the Potency (Tov-21-G) was “inactive” and the Potency (Tov112D) was “inactive”.
With `CC(C)(C)NS(=O)(=O)c1cncc(-c2cc(F)c3nc(N)nn3c2)c1` the Potency (C33A) was “inactive”, the Potency (CAOV3) was “inactive” and the Potency (CASKI) was “inactive”. For the same compound, the Potency (Es-2) was “inactive”, the Potency (HeLa) was “inactive” and the Potency (Hek293T) was “inactive”. For the same compound, the Potency (JEG-3) was “inactive”, the Potency (OV90) was “inactive” and the Potency (SKOV3) was “inactive”. The Potency (Tov-21-G) was “inactive” and the Potency (Tov112D) was “inactive”.
For `C/C=C(\C)C(=O)O[C@H]1[C@@H](O[C@]2(COC(=O)CC(C)C)O[C@H](COC(=O)C(C)CC)[C@@H](OC(C)=O)[C@@H]2O)O[C@H](COC(C)=O)[C@@H](O)[C@@H]1O` (stereo partly specified), the Potency (C33A) was “inactive”, the Potency (CAOV3) was “inactive” and the Potency (CASKI) was “inactive”. For the same compound, the Potency (Es-2) was “inactive”, the Potency (HeLa) was “inactive” and the Potency (Hek293T) was “inactive”. The Potency (JEG-3) was “inactive”, the Potency (OV90) was “inactive” and the Potency (SKOV3) was “inactive”. For the same compound, the Potency (Tov-21-G) was “inactive” and the Potency (Tov112D) was “inactive”.
Work on `CC(=O)C1=C(C)N(c2cccc(C(F)(F)F)c2)C(=O)N[C@H]1c1ccc(C#N)nc1` yielded an activity change, negative = cytotoxicity (C33A) of 16.9% [at 11.6 µM], an activity change, negative = cytotoxicity (CAOV3) of 8.36% [at 11.6 µM] and an activity change, negative = cytotoxicity (CASKI) of 11.8% [at 11.6 µM]. For the same compound, the activity change, negative = cytotoxicity (Es-2) was 6.68% [at 11.6 µM], the activity change, negative = cytotoxicity (HeLa) was 11% [at 11.6 µM] and the activity change, negative = cytotoxicity (Hek293T) was -1.04% [at 11.6 µM]. For the same compound, the activity change, negative = cytotoxicity (JEG-3) was -3.38% [at 11.6 µM], the activity change, negative = cytotoxicity (OV90) was 5.76% [at 11.6 µM] and the activity change, negative = cytotoxicity (SKOV3) was 12.1% [at 11.6 µM]. For the same compound, the activity change, negative = cytotoxicity (Tov-21-G) was 3.34% [at 11.6 µM] and the activity change, negative = cytotoxicity (Tov112D) was -8.52% [at 11.6 µM].
With `NC(=O)c1csc(C2OC(CO)C(O)C2O)n1` (stereo unspecified) the Potency (C33A) was “inactive”, the Potency (CAOV3) was “inactive” and the Potency (CASKI) was “inactive”. The Potency (Es-2) was “inactive”, the Potency (HeLa) was “inactive” and the Potency (Hek293T) was “inactive”. The Potency (JEG-3) was “inactive”, the Potency (OV90) was “inactive” and the Potency (SKOV3) was “inactive”. For the same compound, the Potency (Tov-21-G) was “inactive” and the Potency (Tov112D) was “inactive”.
For `CC1=CC(=O)CC(C)(C)[C@@]1(O)CC[C@@H](C)O[C@@H]1O[C@H](CO)[C@@H](O)[C@H](O)[C@H]1O`, the Potency (C33A) was “inactive”, the Potency (CAOV3) was “inactive” and the Potency (CASKI) was “inactive”. The Potency (Es-2) was “inactive”, the Potency (HeLa) was “inactive” and the Potency (Hek293T) was “inactive”. For the same compound, the Potency (JEG-3) was “inactive”, the Potency (OV90) was “inactive” and the Potency (SKOV3) was “inactive”. The Potency (Tov-21-G) was “inactive” and the Potency (Tov112D) was “inactive”.
For `Cc1cccc(C)c1OCc1cc(C(=O)N2CCC(c3ccncc3)CC2)no1`, the Potency (C33A) was “inactive”, the Potency (CAOV3) was “inactive” and the Potency (CASKI) was “inactive”. For the same compound, the Potency (Es-2) was “inactive”, the Potency (HeLa) was “inactive” and the Potency (Hek293T) was “inactive”. For the same compound, the Potency (JEG-3) was “inactive”, the Potency (OV90) was “inactive” and the Potency (PA-1) was “inactive”. The Potency (Tov-21-G) was “inactive” and the Potency (Tov112D) was “inactive”.
With `CC(C)[C@@H](CS(=O)(=O)C(C)C)N1C(=O)[C@@](C)(CC(=O)O)C[C@H](c2cccc(Cl)c2)[C@H]1c1ccc(Cl)cc1` the Potency (C33A) was “inactive”, the Potency (CAOV3) was “inactive” and the Potency (CASKI) was “inactive”. For the same compound, the Potency (Es-2) was “inactive”, the Potency (HeLa) was “inactive” and the Potency (Hek293T) was “inactive”. The Potency (JEG-3) was “inactive”, the Potency (OV90) was “inactive” and the Potency (PA-1) was 4.47 µM (active). For the same compound, the Potency (Tov112D) was “inactive”.
With `COc1cc(Nc2nc3c(s2)CCCC3c2ccc(F)cc2)ccc1-n1cnc(C)c1` (stereo unspecified) the Potency (C33A) was “inactive”, the Potency (CAOV3) was “inactive” and the Potency (CASKI) was “inactive”. For the same compound, the Potency (Es-2) was “inactive”, the Potency (HeLa) was “inactive” and the Potency (Hek293T) was “inactive”. For the same compound, the Potency (JEG-3) was “inactive”, the Potency (PA-1) was “inactive” and the Potency (Tov-21-G) was “inactive”. The Potency (Tov112D) was “inactive”.
`O=C(C(c1ccccc1)c1ccccc1)N1CCN(CC(O)COc2cccc3ncccc23)CC1` (stereo unspecified) was tested, and the Potency (C33A) was “inactive”, the Potency (CAOV3) was “inactive” and the Potency (CASKI) was “inactive”. The Potency (Es-2) was “inactive”, the Potency (HeLa) was “inactive” and the Potency (Hek293T) was “inactive”. The Potency (JEG-3) was “inactive”, the Potency (PA-1) was “inactive” and the Potency (SKOV3) was “inactive”. The Potency (Tov-21-G) was “inactive” and the Potency (Tov112D) was “inactive”.
`CN(CCc1ccc(Nc2ncc(-c3cccnc3)s2)cc1)Cc1ccccc1` was tested, and the Potency (C33A) was “inactive”, the Potency (CAOV3) was “inactive” and the Potency (CASKI) was “inactive”. For the same compound, the Potency (Es-2) was “inactive”, the Potency (HeLa) was “inactive” and the Potency (Hek293T) was “inactive”. The Potency (JEG-3) was “inactive”, the Potency (OV90) was “inactive” and the Potency (Tov-21-G) was “inactive”. The Potency (Tov112D) was “inactive”.
